Each structure is given as a SMILES string. About 83,000 compounds went through this panel and 20% of them were active in at least one assay; those are over-represented in the sample as a whole.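 Results are percent growth after 48 hours of single-concentration exposure. 100 means growth as in untreated cells, lower positive values show inhibition; negative values down to -100 show cell death.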 A number with no mark means an inactive call. Activity calls are given as the source filed them. The calls were made as follows: active = growth percent below 10; inactive = the rest.

Common to all, as to experiment: NCI-60 one-dose screen, 48 h (100 = growth as untreated, 0 = no growth, -100 = all killed)
Common to all, as to settings: 10 µM unless noted

Assay [1] relates to NCI-H23 lung.
The test system of assay [2] is NCI-H226 lung.
Assay [3] concerns NCI-H322M lung.
For assay [4], the system named is HOP-62 NSCLC.
In assay [5] the test system is NCI-H460 lung.
Assay [6] relates to HOP-92 NSCLC.
In assay [7] the test system is NCI-H522 lung.
For assay [8], the system named is A549/ATCC NSCLC.
Assay [9] relates to 786-0 renal.
Assay [10] relates to COLO 205 colon.
Assay [11] relates to DU-145 prostate.
Assay [12] concerns K-562 leukemia.
In assay [13] the test system is MALME-3M melanoma.
Assay [14] concerns MDA-MB-231 breast.
Assay [15] deals with RXF 393 renal.
Assay [16] relates to SF-268 CNS.
The test system of assay [17] is SF-295 CNS.
Assay [18] deals with SF-539 CNS.
Assay [19] has as its system UACC-257 melanoma.
Assay [20] relates to M14 melanoma.

As to `CCOc1ccc(/C=C/[N+](=O)[O-])cc1`, the growth is 87.8% in [1]; 81.4% in assay [2]; 98.5% in assay [3]; 110% in assay [4]; 98.2% in assay [5]; 76.6% in assay [6]. Also, the growth was 96.8% in assay [7]; 78.8% in assay [8]; 92.4% in assay [9]; 94.1% in assay [10]; 99.3% in assay [11]; 69% in [12]. For the same compound, the growth in assay [13] is 106%; in assay [14], 92.8%; in assay [15] it was 16.9%; in [16], 98.9%; in [17], 82.5%; in assay [18], 39%. Besides, the results for the growth in assay [19] and in assay [20] were 85.5% and 54.5%, respectively.

Turning to `CC(C)(C)N1CC1C#N` (stereo not given), the growth was 99.5% in [1]; 103% in assay [2]; 96.3% in [3]; 105% in [4]; 105% in assay [5]; 105% in assay [6]. For the same compound, the growth is 96% in assay [7]; 105% in assay [8]; 98.6% in assay [9]; 98.7% in [10]; 105% in assay [11]; 99% in [12]. The growth is 103% in assay [13]; 96.3% in [14]; 107% in assay [15]; 101% in assay [16]; 91.4% in [17]; 103% in [18]. Further, the growth in assay [19] was 105%; in assay [20], 110%.

On to `C1CCC2(CC1)OOCNCOO2`, for which the growth is 98.2% in assay [1]; 107% in assay [2]; 97.4% in assay [3]; 103% in [4]; 108% in assay [5]; 122% in assay [6]. Also, the growth in assay [7] was 89.7%; in assay [8], 102%; in assay [9], 105%; in assay [10] it was 115%; in assay [11], 111%; in assay [12], -35.4% (active). Also, the growth in [13] was 110%; in [14], 120%; in [15], 116%; in [16], 97.3%; in assay [17] it was 97.4%; in assay [18], 101%. Besides, the values for the growth in [19] and in assay [20] were 98.5% and 100%, respectively.

Consider `CN1C(=O)C(=Cc2cn(Cc3ccccc3)c3ccccc23)C(=O)N(C)C1=O`, for which the growth in assay [1] was 80.4%; in assay [2] it was -71% (active); in assay [3], 72.3%; in assay [4], 73.6%; in [5], 0.11% (active); in assay [6], 65.1%. The growth in assay [7] is 92.6%; in assay [8] it was 81.7%; in assay [9], 93.9%; in assay [10], 1.43% (active); in assay [11], 103%; in [12] it was 51.1%. Also, the growth in [13] is 91.3%; in assay [14] it was 75.5%; in assay [15], 56.9%; in assay [16], 95.4%; in assay [17], 34.7%; in assay [18] it was 86.2%. Besides, the growth in assay [19] is 27.9%; in assay [20], 92.6%.

Turning to `Fc1ccc2c(c1)c(-c1nc(-c3c[nH]c4ncccc34)cs1)cn2CCCCN1CCCCC1`, the growth in assay [1] was -75.9% (active); in assay [2], -7.3% (active); in assay [3] it was -47.9% (active); in assay [4], -89.5% (active); in [5], -80% (active); in [6] it was -52.8% (active). For the same compound, the growth in [7] was -87.2% (active); in [8] it was -87.7% (active); in [9] it was -93.7% (active); in assay [10], -89.6% (active); in [11], -93.1% (active); in assay [12], -74.1% (active). For the same compound, the growth in assay [13] is -73% (active); in assay [14] it was -88.4% (active); in [15] it was -73.1% (active); in assay [16], -77.5% (active); in assay [17] it was -60.7% (active); in assay [18], -82.4% (active). Moreover, the growth in [19] was -87.2% (active); in assay [20] it was -88.5% (active).

As to `[Cl][Hg][c]1cc(Br)cc(Br)c1`, the growth in assay [1] was 61.8%; in [2], 99.9%; in assay [3], 80%; in assay [4] it was 31.7%; in [5] it was 32.2%; in [6] it was 11.2%. The growth is -30.4% (active) in assay [7]; 68% in assay [8]; 26.3% in [9]; 91% in assay [10]; 79.3% in assay [11]; 6.31% (active) in assay [12]. For the same compound, the growth is 69.8% in [13]; 19.8% in assay [14]; -18.3% (active) in assay [15]; 25.6% in assay [16]; 80.2% in assay [17]; 38.9% in assay [18]. Also, the growth in assay [19] was 58.5%; in assay [20], 46.1%.

`CC[C@@H]1[C@@H](C)O[C@@](O)([C@@H](C)[C@H](O)[C@H](C)[C@H]2OC(=O)/C=C/C=C/[C@H](C)[C@@H]([C@@H](C)[C@@H](O)[C@H](C)[C@@]3(O)C[C@@H](O[C@H]4C[C@@H](O)[C@H](O)C(C)O4)[C@H](CC)[C@@H](C)O3)OC(=O)/C=C/C=C/[C@@H]2C)C[C@H]1O[C@@H]1C[C@@H](O)[C@H](O)C(C)O1` (stereo not given in full): the growth was -73.9% (active) in [1]; -57.5% (active) in [2]; -96.6% (active) in assay [3]; -80.6% (active) in [4]; -72.6% (active) in assay [5]; -89.9% (active) in assay [6]. Besides, the growth in assay [7] was -81.8% (active); in [8] it was -89.7% (active); in assay [9], -86.1% (active); in assay [10], -78.4% (active); in [11], -97.5% (active); in [12], -71.6% (active). Also, the growth was -97% (active) in assay [13]; -68.3% (active) in assay [14]; -96.7% (active) in assay [15]; -86.3% (active) in [16]; -86.5% (active) in assay [17]; -96.8% (active) in assay [18]. For the same compound, the values for the growth in [19] and in assay [20] were -89.5% (active) and -83.9% (active), respectively.

Turning to `COc1ccc(C2=N[C@@H](Cc3ccccc3)C(=O)Nc3ccsc32)cc1`, the growth in [1] was 53.7%; in assay [2], 76.3%; in assay [3], 89.8%; in assay [4] it was 66%; in assay [5], 51.7%; in assay [6] it was 61.4%. Besides, the growth in [7] was -13.4% (active); in assay [8] it was 43.2%; in assay [9], 66.6%; in [10] it was 35.6%; in [11], 71.3%; in [12] it was 16.2%. The growth is 48.6% in assay [13]; 55.9% in [14]; 34.3% in assay [15]; 55.1% in assay [16]; 37% in assay [17]; 44.9% in assay [18]. Further, the growth is 44% in assay [19] and 20.7% in assay [20].

The values are drawn from PubChem BioAssay (NCI).
